Results: PubChem BioAssay AID623868 (Vanderbilt High Throughput Screening Facility, 2012)
Out of some 2,100 compounds screened, about 760 (36%) were called active.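 Rule for the calls: active = thallium-flux fluorescence traces judged by eye to show enhanced or reduced glutamate response, manual score 1 or -1, so both directions (some results past the limit were not filed as active); inactive = the rest, including fluorescent or raised-baseline compounds.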 A selection follows.

Assay: non-GIRK thallium flux modulation in mGlu8 cells, confirmation, counter-screen for GIRK activator project, cell-based, HEK-293 rmGlu8, no GIRK (AID 623868);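 note: extra codes mark interference with 3 for fluorescent and 4 for baseline rise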
Conditions: thallium flux fluorescence, at 10 µM, actives lie on both sides, codes: 1 enhancer, -1 blocker, 0 none, thallium stimulus containing EC20 glutamate
For `CC(C)CC(=O)CN1C(=O)C2(OCCO2)c2ccccc21`, the manual score was 0 (inactive). With `O=C(NC(=S)N1CCN(c2ccc(C(F)(F)F)cc2[N+](=O)[O-])CC1)c1cccs1` the manual score was 1 (active). In the case of `O=C(CCS(=O)NCc1ccccc1)NCc1ccccc1` (stereo not drawn), the manual score is reported as 0 (inactive). With `CC(C)(C)NC(=O)C(=O)NNC(=O)COc1ccc(Br)cc1` the manual score was 1 (active). In the case of `O=C(NC(=S)N(CCCCO)C1CCCCC1)c1sc2ccccc2c1Cl`, the manual score is reported as 1 (active). With `NC(=O)SCC(=O)Nc1cccc(Cl)c1` the manual score was 0 (inactive). With `Cc1cc(C(=O)OCC(=O)Nc2ccc(F)cc2)c(C)o1` the manual score was 0 (inactive). In the case of `CC12CCC(C(=O)N(CSC(=S)N/N=C\c3ccccc3Cl)C1=O)C2(C)C` (stereo not drawn), the manual score is reported as 1 (active). With `O=C(NC(=S)Nn1cnc2c(cnn2-c2ccccc2)c1=O)c1ccc(Oc2ccccc2)cc1` the manual score was 1 (active). For `O=C(Nc1nc(=O)c2ccccc2s1)c1ccc(Cl)cc1`, the manual score was 1 (active). In the case of `S=C(N/N=C/c1ccccc1Cl)Nc1ccccc1`, the manual score is reported as 0 (inactive). For `Cn1c(CNc2nc3ccccc3n2CCN2CCCCC2)nc2ccccc21`, the manual score was 0 (inactive). For `O=C(NC(=S)Nc1ccccc1N1CCOCC1)c1ccco1`, the manual score was 1 (active). For `Cc1nc2c(-c3ccccc3)c(C)[nH]n2c(=O)c1Cl`, the manual score was 0 (inactive). In the case of `O=C(NNC(=O)c1sccc1-n1cccc1)c1ccc(Cl)cc1`, the manual score is reported as 1 (active). With `COc1ccc(CNCCC(c2ccc(F)cc2)c2ccc(OC)cc2)cc1` (stereo not drawn) the manual score was 0 (inactive). In the case of `CCOC(=O)c1c(-c2ccccc2)csc1NC(=S)NC`, the manual score is reported as 1 (active). With `CCN(C(=O)c1cc(Cl)ccc1OC)C1CCCCC1` the manual score was 0 (inactive). In the case of `Fc1cccc2sc(Nc3nc4cc5c(cc4s3)OCO5)nc12`, the manual score is reported as 0 (inactive). In the case of `Cc1ccccc1Cn1c(=N)n(CC(=O)c2ccco2)c2ccccc21`, the manual score is reported as 0 (inactive). With `CC(/C=C/c1ccccc1)=N/NC(=O)c1cc([N+](=O)[O-])cc([N+](=O)[O-])c1` the manual score was 0 (inactive). For `O=C(NC(=S)N1CCN(Cc2ccccc2)CC1)c1ccccc1`, the manual score was 1 (active). With `CCN(CC)CCN1C(=O)c2oc3ccccc3c(=O)c2C1c1ccc(C)cc1` (stereo not drawn) the manual score was 0 (inactive). For `CCOC(=O)C1CCN(C(=O)N(C)C)CC1`, the manual score was 0 (inactive). With `CN(C)CCCOc1ccc(C(C)(C)c2ccccc2)cc1` the manual score was 0 (inactive). With `CC(C)Oc1ccc(C2CC(=O)N(c3ccccc3)C2=O)cc1` (stereo not drawn) the manual score was 0 (inactive). In the case of `OCCCN=c1cc(-c2ccccc2)oc2ccc(Cl)cc12`, the manual score is reported as -0.5 (inactive). In the case of `CCC1CCCCN1C(=O)c1cc2cc(Br)ccc2oc1=O` (stereo not drawn), the manual score is reported as 0 (inactive). For `CN1C=CC2=C(C#N)C(N)C(C#N)(C#N)C(c3ccccc3)C2C1` (stereo not drawn), the manual score was 3 (inactive). For `S=C(Nc1ccc(Cl)cc1)c1nc2ccccc2[nH]1`, the manual score was 1 (active). In the case of `O=C(Nc1nc(-c2ccccn2)cs1)c1ccc(Br)s1`, the manual score is reported as 1 (active). In the case of `O=C(Nc1ccc2oc(-c3ccncc3)nc2c1)c1c(F)c(F)c(F)c(F)c1F`, the manual score is reported as 0 (inactive). For `COC(=O)c1ccccc1NC(=O)Nc1cnccn1`, the manual score was 0 (inactive). With `Cc1cc(NC(=O)CSc2nc3ccccc3c(=O)n2Cc2ccccc2)no1` the manual score was 0 (inactive). With `S=C(NCCc1ccccc1)Nc1ccc(Cl)cc1Cl` the manual score was 0 (inactive). In the case of `CC1(C)CC(=O)C2=C(C1)NC(SCC(=O)Nc1ccccc1)=C(C#N)C2c1ccco1` (stereo not drawn), the manual score is reported as 0.5 (inactive). With `COC(=O)c1onc(C(=O)c2ccccc2)c1C(=O)OC` the manual score was -1 (active). In the case of `Cc1[nH]n(-c2ccccc2)c(=O)c1/C=N/c1ccccn1`, the manual score is reported as 1 (active). With `COc1cccc(N2CCN(c3c4c(nc5ncnn35)CCC4)CC2)c1` the manual score was 0 (inactive). With `CCOC(=S)NC(=O)c1sc2ccccc2c1Cl` the manual score was 1 (active). With `Cc1cc2nc(CCN(C(=S)NCC(C)C)C3CCCC3)[nH]c2cc1C` the manual score was 0 (inactive). For `COC(=O)C(NC(=O)COc1ccccc1)(Nc1nc2c(s1)CCCC2)C(F)(F)F` (stereo not drawn), the manual score was 0 (inactive). With `O=C(O)CC/C(=C\c1cc([N+](=O)[O-])ccc1Cl)c1nc2ccccc2s1` the manual score was -1 (active). For `CCc1cc(-c2n[nH]c(=S)n2C(C)c2ccccc2)cs1` (stereo not drawn), the manual score was 1 (active). For `O=C(Nc1cc(Cl)ccc1Oc1ccccc1)c1ccccc1F`, the manual score was 0 (inactive). In the case of `CCOC(=O)c1[nH]c(C)c(C(=O)NC2CCCCC2)c1C`, the manual score is reported as 0 (inactive). For `Cc1cnc(NC(=O)COc2ccccc2Cl)s1`, the manual score was 0 (inactive). For `O=C(NC(NC(=S)Nc1ccc(Cl)cc1Cl)C(Cl)(Cl)Cl)c1cccc([N+](=O)[O-])c1` (stereo not drawn), the manual score was 1 (active). For `COc1ccc(C(C)N2CC34C=CC(O3)C(C(=O)OCC(C)C)C4C2=O)cc1` (stereo not drawn), the manual score was 0 (inactive). With `S=C(NN=C(C1CC1)C1CC1)Nc1ccccc1` the manual score was 0 (inactive). For `COc1ccc(C(=O)NC(=S)N2CCC(C)CC2)cc1`, the manual score was 1 (active). In the case of `O=c1cc(Cn2ccnc2)c2cc3c(cc2o1)CCC3`, the manual score is reported as 0 (inactive). For `CCc1ccc(/C=C/C(=O)C2C(=O)c3ccccc3C2=O)cc1`, the manual score was 1 (active). For `CN=C(C)C1=C(O)C(C(=O)OC)C(C)(C)CC1=O` (stereo not drawn), the manual score was 0 (inactive). With `O=[N+]([O-])c1ccc(/C=N/NC(=S)Nc2ccccc2F)o1` the manual score was 1 (active). For `CC(c1ccc(Cl)cc1)n1c(-c2ccc3ccccc3n2)n[nH]c1=S` (stereo not drawn), the manual score was 1 (active). In the case of `CCOC(=O)N1CCC(n2c(=S)[nH]c3ccccc3c2=O)CC1`, the manual score is reported as 1 (active). In the case of `O=C(Cn1nc(Cc2ccncc2)c2ccccc2c1=O)N1CCN(C(=O)c2ccco2)CC1`, the manual score is reported as 0 (inactive). For `COc1ccccc1NC(=O)C(=O)NNC(=O)c1ccco1`, the manual score was 1 (active). With `O=C(CSCc1ccc(Br)cc1)N=Nc1c(O)[nH]c2ccccc12` the manual score was 1 (active). With `Cc1ccc(C(=O)NNC(=S)NC(=O)c2ccc(Cl)cc2)cc1` the manual score was 1 (active). For `COc1ccc(-c2cc(C(F)(F)F)c3c(n2)sc2c(O)cc(=O)[nH]c23)c(OC)c1`, the manual score was 0 (inactive). With `CN(C)S(=O)(=O)c1cccc(NC(=S)Nc2cc(Cl)cc(Cl)c2)c1` the manual score was 0 (inactive). In the case of `CC(C)(C)CC(C)(C)NCC(O)COc1c(F)cc(Br)cc1F` (stereo not drawn), the manual score is reported as 4 (inactive). In the case of `O=C(CCc1ccccc1)NNC(=S)NC(=O)c1ccc(Cl)cc1`, the manual score is reported as 1 (active). In the case of `S=C(Nc1cccc(Br)c1)c1ccccc1`, the manual score is reported as 0 (inactive). In the case of `COC(=O)c1c(NS(=O)(=O)c2cccs2)sc2c1CCCC2`, the manual score is reported as 1 (active). With `CCc1nnc(NC(=O)CSc2nnc(C3CCCCC3)n2-c2cccc(Cl)c2)s1` the manual score was -0.5 (inactive). With `COC(=O)c1c(NC(=S)NC(=O)c2ccco2)sc2c1CCCC2` the manual score was 0 (inactive). For `O=c1c2ccccc2[nH]c(=S)n1CCCN1CCN(C2CCCCC2)CC1`, the manual score was 1 (active). With `CC(C)(C)c1csc(NC(=O)c2ccc3nccnc3c2)n1` the manual score was 0 (inactive). In the case of `COc1ccc2cc(C(=O)Nc3ccccc3)sc(=O)c2c1OC`, the manual score is reported as 0 (inactive). In the case of `CCC(C)(C)n1nnnc1C(c1ccccn1)N1CCCCC1` (stereo not drawn), the manual score is reported as 0 (inactive). In the case of `CC(C)Cn1c2c(c(O)c(C(=O)Nc3ncccc3O)c1=O)CCCC2`, the manual score is reported as -1 (active). With `CON(c1nc(Cl)nc(N(C)C)n1)S(=O)(=O)c1ccccc1Cl` the manual score was 0 (inactive). For `Cc1ccc(S(=O)(=O)N2CCN(C)CC2)cc1-c1nnc2c3ccccc3c(C)nn12`, the manual score was 0 (inactive). For `O=C(NC(=S)NCC1COc2ccccc2O1)c1ccccc1` (stereo not drawn), the manual score was 0 (inactive). With `O=c1[nH]c(CS(=O)(=O)c2ccccc2)nc2ccccc12` the manual score was 0 (inactive). For `CCN(CC)CCN1C(=O)c2oc3ccccc3c(=O)c2C1c1ccc(F)cc1` (stereo not drawn), the manual score was 0 (inactive). In the case of `Cc1ccc(-c2nc3ccccc3o2)cc1NC(=S)NC(=O)c1cc2ccccc2o1`, the manual score is reported as 0 (inactive). In the case of `CCn1c(-c2cc3c(C(F)(F)F)nn(C)c3s2)n[nH]c1=S`, the manual score is reported as 0 (inactive). With `Cc1ccc2cccc(S(=O)(=O)N3CCN(c4ccccc4F)CC3)c2n1` the manual score was 0 (inactive). For `Cc1ccc(C)c(NC(=S)NNC(=O)c2cc3c(s2)CCC(C)C3)c1` (stereo not drawn), the manual score was 1 (active). With `CCCCCCc1cc2cc(C(=O)NC)c(=N)oc2cc1O` the manual score was 3 (inactive). In the case of `COc1ccc(C/C(C)=N/NC(=S)Nc2ccccc2)cc1`, the manual score is reported as 1 (active). In the case of `Clc1cccc(-c2ccc(/C=N/n3cnnc3)o2)c1Cl`, the manual score is reported as 0 (inactive). With `Cc1cc(C)cc(NC(=O)Cn2cc3c(n2)CCCCC3)c1` the manual score was 0 (inactive). For `Cc1ccc(Cn2c(SCC(=O)N3CC(=O)Nc4ccccc43)nc3ccccc3c2=O)cc1`, the manual score was 1 (active). In the case of `Cc1ccc(/C(O)=C2\C(=O)C(=O)N(c3cc(C)on3)C2c2cccc(Br)c2)cc1` (stereo not drawn), the manual score is reported as -1 (active). For `O=C1NC(=S)/C(=C\c2ccc(-c3ccccc3Cl)o2)S1`, the manual score was 3 (inactive). With `Cn1cc(S(=O)(=O)Nc2ccc(F)cc2F)c(=O)n(C)c1=O` the manual score was 0 (inactive). For `CCCCN(C)C1=CC2=CC(=C(C#N)C#N)CCC2CC1` (stereo not drawn), the manual score was 3 (inactive). With `COc1ccc(-n2c(=S)[nH]c3ccccc32)cc1` the manual score was 1 (active). In the case of `S=c1nc(-c2ccc(Br)cc2)oc2c1CCCC2`, the manual score is reported as 1 (active). With `Cc1ccc(-n2ncc3c(SCc4ccccc4)ncnc32)cc1` the manual score was 1 (active). With `CCOC(=O)c1cnn2c1[nH]c(=O)c1ccccc12` the manual score was 1 (active). In the case of `CCn1c(SCc2nc(-c3ccccc3)no2)nc2ccccc21`, the manual score is reported as 0 (inactive). With `Clc1ccc2[nH]c3c(NCC4CCCO4)ncnc3c2c1` (stereo not drawn) the manual score was 0 (inactive). For `COC(=O)c1nc(NC(C)=O)n[nH]1`, the manual score was 0 (inactive). For `O=C(/C=C/c1ccccc1)NC(NC(=S)Nc1cc(Cl)ccc1Cl)C(Cl)(Cl)Cl` (stereo not drawn), the manual score was 0 (inactive). For `COC(=O)C(C)N(C(=O)c1cccc(Cl)c1)c1c(C)cccc1C` (stereo not drawn), the manual score was -1 (active). With `O=C(C1CCN(c2ncnc3c2sc2cccc(F)c23)CC1)N1CCOCC1` the manual score was -0.5 (inactive). With `Cc1ccc2nc(NC(=S)NC(=O)c3cccs3)sc2c1` the manual score was 0.5 (inactive). In the case of `CCOC(=O)N1CCN(c2c(F)cc3[nH]c(=S)[nH]c3c2Br)CC1`, the manual score is reported as 0 (inactive). For `Cc1cc(C(=O)N2CCN(CCc3ccccc3)CC2)no1`, the manual score was 0 (inactive). For `CCOc1ccc(-c2nnc(NC(=O)c3ccc(OCC(C)C)c(OC)c3)o2)cc1`, the manual score was 1 (active). For `CCCCn1c(=N)n(CC(O)COc2cccc(C)c2)c2ccccc21` (stereo not drawn), the manual score was 0 (inactive). With `O=c1c2c(nc3c(-c4ccccc4)c[nH]n13)CCCC2` the manual score was 1 (active).
